Screening results as filed in PubChem.
In the library only some 0.91% were active in any assay of this set; here they are far more common.
RECQ1 inh – RECQ1 (human) helicase inhibition | AID 2549 | P46063 | RECQ1 DNA unwinding, red fluorescence kinetic read | Potency, µM (series often up to 57.3 µM), for inactives: top-dose activity, negative = inhibition, actives largely listed as inhibitors | actives 0.54% (n = 240,000);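 further: plate controls were vehicle for no effect and no enzyme for full effect; nearly all actives have a fitted effect of over 30% in size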
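50 nM RECQ1T1 preincubated 15 min with compound in Tris pH 8.0 buffer with MgCl2, DTT, Tween-20 and 2.5 ug/ml poly(dI-dC); started with 200 nM TAMRA/BHQ-2 forked duplex and 2 mM ATP. Unwinding read as fluorescence (525/598 nm), two reads 2 h apart.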
TR SRC2 fluor cs – Texas Red fluorescence interference in TRb-SRC2 counter-screen; TRb/SRC2 Texas Red total fluorescence interference; actives 0.29% (n = 280,000); Potency, µM (highest dose often 106 µM), without a hit: at the highest dose fluorescence change, negative = quenching; active means well fitted curve in either direction with a large enough effect; inconclusive means small, poorly fitted or top-dose-only effect
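Human TRb ligand-binding domain at 0.6 uM with 20 nM Texas Red SRC2 peptide in Tris buffer containing 1 uM T3 and 5% DMSO, incubated with compound 5 h at ambient temperature. Total fluorescence (555/632 nm) calculated as parallel + 2 × perpendicular.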
WRN inhibitor – WRN helicase (human) inhibition; WRN helicase unwinding, fluorescent forked duplex, kinetic; Potency, µM (doses to about 114 µM), for the others: top-dose activity change, negative = inhibition, usual class: inhibitors; AID 651768; actives 0.46% (n = 360,000); further: nearly all actives have a fitted effect of over 55% in size
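Fluorescence dequenching readout, ex 525 nm/em 598 nm, kinetic mode: forked duplex DNA (100 nM final) with adjacent fluorophore and quencher unwound by WRN (20 nM final) with 2 mM ATP. Compound preincubation 15 min, room temperature.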
APE1 inh – APE1 (human) endonuclease inhibition; P27695; actives 0.35% (n = 350,000); recombinant APE1, TAMRA/BHQ-2 abasic DNA cleavage fluorescence; Potency, µM (series often up to 65.8 µM), for inactives: at the highest dose activity change, negative = inhibition, actives largely listed as inhibitors; AID 2517;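 further: plate controls were vehicle for no effect and reference inhibitor for full effect; nearly all actives have a fitted effect of over 55% in size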
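Quantitative HTS: incision of a TAMRA/BHQ-2 double-stranded substrate bearing a tetrahydrofuran abasic site by 0.75 nM APE1 raises fluorescence. Substrate 50 nM final, added after 15 min compound preincubation at room temperature; progress as third-minus-first kinetic read difference.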
BLM helicase inh – Bloom syndrome helicase (human) inhibition; actives 0.2% (n = 350,000); P54132; Potency, µM (doses to about 56.1 µM), inactives show at the top dose activity change, negative = inhibition, usual class: inhibitors; recombinant BLM DNA unwinding, fluorescence dequenching;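 further: plate controls were vehicle for no effect and no enzyme for full effect; nearly all actives have a fitted effect of over 35% in size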
Target sequence (P54132 whole entry, looked up): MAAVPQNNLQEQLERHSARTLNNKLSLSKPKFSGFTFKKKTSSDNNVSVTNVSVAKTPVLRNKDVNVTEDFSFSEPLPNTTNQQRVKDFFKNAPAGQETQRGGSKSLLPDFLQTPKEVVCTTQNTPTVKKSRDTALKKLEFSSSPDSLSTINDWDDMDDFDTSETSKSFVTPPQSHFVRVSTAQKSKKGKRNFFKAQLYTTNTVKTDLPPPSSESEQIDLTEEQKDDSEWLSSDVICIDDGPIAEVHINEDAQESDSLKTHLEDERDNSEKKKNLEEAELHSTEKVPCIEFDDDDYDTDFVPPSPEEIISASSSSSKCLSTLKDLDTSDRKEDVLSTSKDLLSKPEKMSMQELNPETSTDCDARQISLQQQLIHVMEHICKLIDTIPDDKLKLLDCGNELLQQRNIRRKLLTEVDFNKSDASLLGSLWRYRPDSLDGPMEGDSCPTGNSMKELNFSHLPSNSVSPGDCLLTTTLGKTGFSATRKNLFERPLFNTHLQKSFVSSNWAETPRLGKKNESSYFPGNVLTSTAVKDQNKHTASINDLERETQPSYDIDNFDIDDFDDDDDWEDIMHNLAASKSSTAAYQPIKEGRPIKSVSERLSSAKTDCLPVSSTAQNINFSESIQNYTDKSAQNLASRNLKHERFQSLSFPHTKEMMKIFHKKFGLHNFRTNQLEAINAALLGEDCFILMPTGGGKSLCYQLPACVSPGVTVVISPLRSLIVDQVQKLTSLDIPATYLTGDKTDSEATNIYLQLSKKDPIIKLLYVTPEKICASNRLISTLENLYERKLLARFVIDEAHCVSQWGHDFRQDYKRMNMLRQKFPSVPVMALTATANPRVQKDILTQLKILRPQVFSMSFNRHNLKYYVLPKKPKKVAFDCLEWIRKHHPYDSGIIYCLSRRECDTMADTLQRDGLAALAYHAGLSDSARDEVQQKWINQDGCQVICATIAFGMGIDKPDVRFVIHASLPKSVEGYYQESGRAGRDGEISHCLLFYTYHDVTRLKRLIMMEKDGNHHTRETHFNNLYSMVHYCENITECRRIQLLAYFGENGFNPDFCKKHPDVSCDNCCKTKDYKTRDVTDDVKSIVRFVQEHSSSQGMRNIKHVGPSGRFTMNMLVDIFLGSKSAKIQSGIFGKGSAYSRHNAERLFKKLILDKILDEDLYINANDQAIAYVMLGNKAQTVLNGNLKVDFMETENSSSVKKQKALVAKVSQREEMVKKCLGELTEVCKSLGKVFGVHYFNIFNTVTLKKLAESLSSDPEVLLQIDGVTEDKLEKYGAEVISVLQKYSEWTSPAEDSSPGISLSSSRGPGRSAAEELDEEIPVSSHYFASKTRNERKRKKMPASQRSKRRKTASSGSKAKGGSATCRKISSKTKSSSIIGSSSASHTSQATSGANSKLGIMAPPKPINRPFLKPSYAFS
TRb SRC2 PPI – inhibitors of human thyroid hormone receptor beta-SRC2 interaction. P10828. actives 0.065% (n = 280,000). AID 1469. TRbeta-SRC2 peptide binding, fluorescence polarization; receptor liganded with 1 µM T3. Potency, µM (titrated, usually from 106 µM), inactives show at the highest dose activity change, negative = inhibition, most hits filed as inhibitors;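 further: plate controls were bound peptide for no effect and peptide without receptor for full effect; nearly all actives have a fitted effect of over 50% in size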
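Compounds were added to 0.6 uM TRb ligand-binding domain and 20 nM Texas Red-labeled SRC2 peptide in Tris buffer containing 1 uM T3, incubated 5 hr at ambient temperature, then read by fluorescence polarization.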
* hit, by the source's call; i = inactive; ? = inconclusive; . = no result given; ! = repeats disagree; [ ] = remark or other dose. Unless noted, the call rests on the fitted dose curve; in most records, active means well fitted curve in the direction sought with a large enough effect; inconclusive means small, poorly fitted or top-dose-only effect, or another doubt; inactive means no such curve, though single readings can be large; an effect the other way counts as inactive or inconclusive. Unless noted, on the % scale 0 is the no-effect control and ±100 the full control effect; potency means the concentration at half of the fitted maximal effect.

SMILES	RECQ1 inh	TR SRC2 fluor cs	WRN inhibitor	APE1 inh	BLM helicase inh	TRb SRC2 PPI
CC1=C(C(=O)O)N2C(=O)C(NC(=O)Cc3ccccc3)C2SC1 (stereo not given)	-5%	0%	-5%	5%	0%	-8%
Cc1cccc(N2C(=O)NC(=O)/C(=C\c3cnc(-c4ccccc4)nc3)C2=O)c1	1%	1.3µM*[quencher]	?	6%	-3%	-30%[53 µM]
C/C(=C/CCC(C)[C@H]1CC[C@@]2(C)C3=C(CC[C@]12C)[C@@]1(C)CCC(=O)C(C)(C)[C@@H]1CC3)C(=O)O (stereo not given in full)	-4%	0%	79µM*	4%	25µM*	2%
COc1ccc(/C=C2/C(=O)NC(=S)N(C3CC3)C2=O)cc1CN1C(=O)c2ccccc2C1=O	-17%	1%	14µM*	0%	-4%	-1%
O=C1NC(=O)N(Cc2ccco2)C(=O)/C1=C/c1ccc(-c2cccc([N+](=O)[O-])c2)o1	?	-11%[53 µM]	22µM*	28µM*	?	-8%[53 µM]
CCCOc1nn(C(=O)NS(=O)(=O)c2ccccc2C(=O)OC)c(=O)n1C	.	-4%[201 µM]	.	.	.	-1%[201 µM]
COc1ccc(/C=C/C=C2C(=O)NC(=S)NC2=O)cc1	.	.	45µM*	.	.	.
CCCCCCC(=O)OC1CC(C)(C)NC(C)(C)C1	-12%	-2%	.	-2%	-1%	1%
CC(C)n1c(O)c(C2c3cc(Cl)ccc3Oc3[nH]c(=O)n(C(C)C)c(=O)c32)c(=O)[nH]c1=O (stereo not given)	-3%	-1%	35µM*	0%	0%	-6%
CCOc1nc(C(Cl)(Cl)Cl)ns1	.	-4%[201 µM]	.	.	.	-10%[201 µM]
CC[C@H](C)/C=C(C)/C=C/C1=CC2=C(Cl)C(=O)[C@](C)(OC(C)=O)C(=O)C2=CO1	.	.	50µM*	-4%	.	.
COc1ccc(N2C(=O)/C(=C/C=C/c3ccccc3[N+](=O)[O-])C(=O)NC2=S)cc1	35µM*	-7%	25µM*	15%	28µM*	5%
CC(=NC#N)N(C)Cc1ccc(Cl)nc1	.	-2%[201 µM]	.	.	.	-9%[201 µM]
CC[n+]1c(-c2ccccc2)c2cc(N)ccc2c2ccc(N)cc21	32µM*!	45µM*![fluorescent]	3µM*	32µM*!	?	35µM*!
O=c1c2ccccc2nc(/C=C/c2ccc(O)cc2)n1-c1cccc(O)c1	-13%	-3%	?	?	25µM*	1%
CC[C@H]1CC2CN3CCc4c([nH]c5cc(OC)ccc45)[C@](C(=O)OC)(C2)[C@H]13	.	.	0%	.	.	.
O=C1NC(=O)C(=Cc2ccc(Oc3ccc([N+](=O)[O-])cc3)cc2)C(=O)N1	6%	0%	25µM*	6%	-2%	-3%
COc1cc(C=C2C(=O)NC(=O)NC2=O)ccc1OCc1ccc([N+](=O)[O-])cc1	0%	0%	45µM*	-7%	3%	-10%
CN1C(=O)C(=Cc2ccc(OCC(=O)Nc3ccccc3)cc2)C(=O)N(C)C1=O	.	.	?	1%	2%	.
COc1ccc(C=C2C(=O)NC(=S)NC2=O)cc1OC	.	.	45µM*	.	.	.
CCCCn1c(O)c(/C=C2/C=CC=N2)c(=O)[nH]c1=O	-4%	-4%	-10%	-3%	0%	11%
Cc1ccc(N2C(=O)NC(=O)/C(=C\c3cc(C)n(-c4sc5c(c4C#N)CCCC5)c3C)C2=O)cc1	?	2%	50µM*	2%	-20%	-9%
CC(C)[C@H](C(=O)O[C@H](C#N)c1cccc(Oc2ccccc2)c1)c1ccc(Cl)cc1	.	1%[201 µM]	.	.	.	1%[201 µM]
O=C1NC(=O)N(Cc2ccccc2)C(=O)/C1=C/c1cnn(-c2ccccc2)c1	1%	-4%	.	-1%	-3%	2%
CC1=NNC(=O)C1Br (stereo not given)	.	.	28µM*	.	.	.
SMILES	RECQ1 inh	TR SRC2 fluor cs	WRN inhibitor	APE1 inh	BLM helicase inh	TRb SRC2 PPI
CCOP(=O)(O)C(N)=O	.	-26%[201 µM]	.	.	.	-9%[201 µM]
CN1C(=O)/C(=C/c2cccn2-c2ccc3ccccc3c2)C(=O)NC1=S	?	-11%	-35%[57.1 µM]	1%	-18%	-4%
CO/N=C(\C(=O)N[C@@H]1C(=O)N2C(C(=O)O)=C(CSc3nc(=O)c(O)nn3C)CS[C@H]12)c1csc(N)n1	.	.	.	14µM*	.	.
CC(C)CCCC1(C)C=Cc2c(O)c3c(c(CCC(C)C)c2O1)OC12C(CC4CC1C(C)(C)OC2(CCC(C)C(=O)O)C4O)C3=O (stereo not given)	i	-1%	.	-6%	-10%	0%
CC(C)=CCCC1(C)C=Cc2c(O)c3c(c(CC=C(C)C)c2O1)OC12C(=CC4CC1C(C)(C)OC2(C/C=C(/C)C(=O)O)C4=O)C3=O (stereo not given)	i	-1%	.	1%	28µM*	-10%
CCN(CC)C(=O)c1c(C)[nH]c(=S)c(C#N)c1-c1ccco1	-21%	10%	50µM*	-6%	-25%	7%
Cc1nc(Cl)sc1C(=O)Nc1ccc2ccccc2c1	i	-5%	4%	17%	-1%	-3%
Clc1cccc(N2CCNCC2)c1	-1%	28µM*![fluorescent]	5%	17%	4%	8.9µM*!
CN1CCC2(CC1)C(C#N)=C(N)NC(S)=C2C#N	?	1%	56µM*!	-6%	-16%	9%
O=C(O)C1(O)c2ccccc2-c2ccc(Cl)cc21 (stereo not given)	.	2%[201 µM]	.	.	.	6%[201 µM]
CC(C)c1ccc(N2C(=O)NC(=O)/C(=C\C=C\c3ccco3)C2=O)cc1	16µM*	4%	?	?	?	14%
CCOP(=S)(OCC)Oc1cnc2ccccc2n1	.	2%[201 µM]	.	.	.	4%[201 µM]
CCc1ccc(N2C(=O)NC(=O)/C(=C/c3cccn3CCOc3ccc(C(C)CC)cc3)C2=O)cc1 (stereo not given)	-11%	?	-5%[57.1 µM]	-10%	-2%	-4%
Cc1cc(OC(=O)N(C)C)n(-c2ccccc2)n1	-8%	-1%	14%	-2%	-6%	1%
CC[C@H]1CCCC(O[C@H]2CC[C@H](N(C)C)[C@@H](C)O2)[C@@H](C)C(=O)C2=C[C@@H]3[C@@H](C=C[C@@H]4C[C@@H](O[C@@H]5O[C@@H](C)[C@H](OC)[C@@H](OC)[C@H]5OC)C[C@@H]34)[C@@H]2CC(=O)O1 (stereo not given in full)	.	-1%[201 µM]	.	.	.	1%[201 µM]
O=C(O)c1cccc2c1NC(C(=O)O)C1CC(Sc3ccccc3[N+](=O)[O-])C(Cl)C21 (stereo not given)	3%	?	32µM*	3%	?	-11%
COc1cc(OC)nc(Sc2cccc(Cl)c2C(=O)O)n1	.	-1%[201 µM]	.	.	.	5%[201 µM]
O=C1OC2(c3cc(Br)c(O)cc3Oc3c2cc(Br)c(O)[c]3[Hg])c2ccccc21 (stereo not given)	.	.	.	13µM*	.	.
N#C/C(=C\c1ccc(O)c(O)c1)C(N)=S	5.6µM*!	-15%	.	13µM*	?	7%
Cc1ccc(/C=C2\C(=O)NC(=S)N(c3ccc(F)cc3)C2=O)o1	.	.	?	45%	-4%	.
CCCCOP(=O)(O)OCCCC	.	3%[201 µM]	.	.	.	6%[201 µM]
CN(C)c1ccc(/C=C2/C(=O)NC(=O)N(Cc3ccco3)C2=O)cc1	?	2%	50µM*	28µM*	-6%	0%
C[C@H]1[C@H](c2ccc(Cl)cc2)SC(=O)N1C(=O)NC1CCCCC1	.	4%[201 µM]	.	.	.	6%[201 µM]
C=CC(=O)OCCCCCC(C)C	.	-1%[201 µM]	.	.	.	-2%[201 µM]
